Test results taken from PubChem BioAssay AID1619 (SRMLSC, 2009).
Out of some 220,000 compounds screened, about 830 (0.38%) were called active.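 Rule for the calls: active = compound inhibiting the enzyme by more than half at any dose during confirmatory dose-response retesting; inconclusive = strong single-dose inhibitors picked by rank but not retested; inactive = the rest.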 Not all results are given here. Entries with a potency or affinity are not part of this list.

The compounds below were run against Leucine aminopeptidase (Plasmodium falciparum (isolate 3D7)) (UniProt Q8IL11) (assay: P. falciparum M17LAP inhibitors, primary screen, biochemical, fluorogenic H-Leu-NHMec substrate, 1536-well (AID 1619;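 note: plate controls were full reaction with DMSO carrier for no effect and no enzyme background for full effect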)). Details: recombinant M17LAP, H-Leu-NHMec fluorogenic kinetic assay; at 30 µM; hits give high values.
Chain of Leucine aminopeptidase (Plasmodium falciparum (isolate 3D7)) (Q8IL11 whole entry, looked up): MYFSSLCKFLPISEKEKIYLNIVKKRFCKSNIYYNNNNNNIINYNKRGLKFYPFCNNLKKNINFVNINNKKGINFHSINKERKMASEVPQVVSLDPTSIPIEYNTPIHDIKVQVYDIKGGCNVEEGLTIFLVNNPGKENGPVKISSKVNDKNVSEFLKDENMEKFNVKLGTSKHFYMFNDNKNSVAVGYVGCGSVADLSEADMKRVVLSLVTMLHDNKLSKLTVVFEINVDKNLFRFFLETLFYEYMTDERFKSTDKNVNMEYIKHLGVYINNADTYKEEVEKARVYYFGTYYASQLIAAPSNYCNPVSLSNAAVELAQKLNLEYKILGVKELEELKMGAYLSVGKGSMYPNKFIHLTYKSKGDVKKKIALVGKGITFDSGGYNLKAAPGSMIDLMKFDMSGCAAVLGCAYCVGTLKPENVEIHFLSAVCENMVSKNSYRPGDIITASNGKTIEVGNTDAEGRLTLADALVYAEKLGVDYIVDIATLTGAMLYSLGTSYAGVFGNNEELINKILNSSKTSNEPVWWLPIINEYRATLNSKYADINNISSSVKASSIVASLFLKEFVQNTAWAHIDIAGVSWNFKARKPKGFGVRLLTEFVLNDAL
In the case of `Cc1ccc(-c2cc(C(=O)NCc3ccco3)no2)cc1`, the inhibition is reported as -5.12% (inactive). With `COc1cc(SC)ccc1C(=O)NCCN1CCOCC1` the inhibition was -0.03% (inactive). `O=C(c1cccc(NS(=O)(=O)c2cccc(F)c2)c1)N1CCN(c2ccccc2)CC1` was tested, and the inhibition was -9.4% (inactive). In the case of `Cn1c(SCC(=O)Nc2ccc(N3CCOCC3)cc2)nnc1-c1ccccc1`, the inhibition is reported as -0.5% (inactive). For `COc1ccc(/C=N/N=C2\SC(CC(=O)O)C(=O)N2c2ccccc2)cc1` (stereo not drawn), the inhibition was 33.9% (inactive). `COc1ccc(/C=N\N=C2/SC(CC(=O)O)C(=O)N2c2ccc(O)cc2)cc1` (stereo not drawn) was tested, and the inhibition was 45.6% (inactive). `Cc1ccc2cc(C)c3nnc(SCC(=O)N4CCCc5ccccc54)n3c2c1C` was tested, and the inhibition was 1.13% (inactive). `Cc1cc(C(=O)CN2C(=O)NC3(CCCc4ccccc43)C2=O)c(C)n1Cc1ccccc1` (stereo not drawn) was tested, and the inhibition was 7.63% (inactive). For `CCOc1ccccc1NC(=O)NC1(C(=O)N2CCN3CCCC3C2)CCCCC1` (stereo not drawn), the inhibition was 20.5% (inactive). For `Cc1cc(SCC(=O)c2ccc(O)c(O)c2)n2nc(C)c(-c3ccccc3)c2n1`, the inhibition was 16.1% (inactive). In the case of `CCn1c(SCC(=O)OC)nnc1-c1ccc(C)cc1`, the inhibition is reported as 3.28% (inactive). `CCn1c(SCC(=O)c2ccc(C)cc2)nnc1-c1ccncc1` was tested, and the inhibition was 3.05% (inactive). For `CCn1c(SCC(=O)O)nnc1-c1ccccc1`, the inhibition was -5.68% (inactive). For `O=C(CSc1nc2ccccc2n1CCc1ccccc1)c1ccc(O)c(O)c1`, the inhibition was -0.72% (inactive). `Cc1cc(SCC(=O)c2ccc(O)c(O)c2)nc2ccccc12` was tested, and the inhibition was 36.2% (inactive). `CCn1c(SCC(=O)c2ccccc2)nnc1-c1cccnc1` was tested, and the inhibition was 14.5% (inactive). For `Cn1cnnc1SCC(=O)c1ccc(O)c(O)c1`, the inhibition was 38.8% (inactive). `Cc1ccc2cc(CN(CC3CCCO3)S(=O)(=O)c3cccc4nsnc34)c(=O)[nH]c2c1` (stereo not drawn) was tested, and the inhibition was -1.29% (inactive). With `O=C(COC(=O)c1ccc[nH]c1=O)NCC1CCCO1` (stereo not drawn) the inhibition was -1.42% (inactive). In the case of `Cc1ccc(S(=O)(=O)N2CCN(CC(=O)NC3CCCc4ccccc43)CC2)c(C)c1` (stereo not drawn), the inhibition is reported as 5.05% (inactive). For `CC(NC(=O)C(C)N1C(=O)C2C3CC(C(Br)C3Br)C2C1=O)c1ccccc1` (stereo not drawn), the inhibition was 10.6% (inactive). For `C=CCOC(=O)C1=C(C)Nc2ncnn2C1c1cc(Br)ccc1F` (stereo not drawn), the inhibition was -2.3% (inactive). In the case of `Cc1ccc(CSc2nnc(SCC(=O)N/N=C/C=C/c3ccccc3[N+](=O)[O-])s2)cc1`, the inhibition is reported as 5.78% (inactive). `S=c1[nH]nc(-c2ccccn2)n1/N=C/c1ccco1` was tested, and the inhibition was 0.92% (inactive). In the case of `CCOc1ccc(C(=O)CN2CCN(S(=O)(=O)c3ccc(Br)cc3)CC2)cc1`, the inhibition is reported as 41.1% (inactive). With `CCOc1ccc(C(=O)CN2CCN(S(=O)(=O)c3ccc(F)cc3)CC2)cc1` the inhibition was 26.6% (inactive). For `CC(C)[C@H](NS(=O)(=O)c1ccc2c(c1)OCCO2)C(=O)OCC(=O)Nc1ccccc1Cl`, the inhibition was 9.34% (inactive). For `Cc1ccc(C)c(NC(=O)c2ccccc2NS(=O)(=O)c2cc([N+](=O)[O-])ccc2C)c1`, the inhibition was 31.8% (inactive). With `CC(=O)Nc1ccc(NS(=O)(=O)c2cc([N+](=O)[O-])ccc2C)cc1` the inhibition was 1.99% (inactive). With `CCN(CC)CCN(C(=O)c1ccc2c(c1)CCCC2)c1nc2ccc(F)cc2s1` the inhibition was -4.78% (inactive). With `c1ccc(CCNc2nc(-c3ccncc3)nc3ccccc23)cc1` the inhibition was 11.8% (inactive). `CCOC(=O)c1c(-c2ccc(OC)c(OC)c2)csc1NC(=O)C1CCCO1` (stereo not drawn) was tested, and the inhibition was -3.98% (inactive). In the case of `CCOC(=O)c1c(-c2ccccc2)csc1NC(=O)C1CCCO1` (stereo not drawn), the inhibition is reported as 17.1% (inactive). In the case of `COC(=O)c1sccc1NC(=O)C1CC=CCC1C(=O)O` (stereo not drawn), the inhibition is reported as 36.4% (inactive). In the case of `COC(=O)c1c(-c2ccccc2)csc1NC(=O)c1ccco1`, the inhibition is reported as 4.09% (inactive). In the case of `Cc1ccsc1C(=O)NNC(=O)C1CC=CCC1C(=O)O` (stereo not drawn), the inhibition is reported as 28% (inactive). `CC(C)OC(=O)c1c(-c2ccc(C(C)C)cc2)csc1NC(=O)C1CCCO1` (stereo not drawn) was tested, and the inhibition was 16.2% (inactive). With `CCc1ccc(-c2csc(NC(=O)C3CCCO3)c2C(=O)OC(C)C)cc1` (stereo not drawn) the inhibition was 57.8% (inactive). In the case of `COC(=O)c1c(-c2cccc(C)c2)csc1NC(=O)C1CCCO1` (stereo not drawn), the inhibition is reported as -0.44% (inactive). In the case of `COc1ccc(NC(=O)C2=C(C)NC(=O)NC2c2cccs2)c(OC)c1` (stereo not drawn), the inhibition is reported as 2.25% (inactive). In the case of `COc1ccc(OCC(=O)OC2CCCN(C)C2)cc1` (stereo not drawn), the inhibition is reported as 3.48% (inactive). For `Cc1c(-c2ccc(Cl)cc2)oc(=O)c2c(N)n(-c3ccccc3)nc12`, the inhibition was -7.58% (inactive). In the case of `CCN(c1ccccc1)S(=O)(=O)c1cc(C(=O)OC(C)C(=O)Nc2ccc3c(c2)OCCO3)ccc1C` (stereo not drawn), the inhibition is reported as -0.98% (inactive). For `Cn1c(SCC(=O)NCCN2C(=O)CSC2=O)nnc1-c1ccccc1`, the inhibition was -14.5% (inactive). With `Cc1cc(C)c(-c2c(O)c3cnn(-c4ccccc4)c3[nH]c2=O)c(C)c1` the inhibition was 13.5% (inactive). For `Cc1ccc(CC(=O)N2CCOCC2)cc1`, the inhibition was 0.85% (inactive). `Cc1ccc2ccccc2[n+]1CCCS(=O)(=O)[O-]` was tested, and the inhibition was 7.83% (inactive). In the case of `CCOC(=O)c1c(-c2ccc(F)cc2)csc1NC(=O)C1CC=CCC1C(=O)O` (stereo not drawn), the inhibition is reported as 3.77% (inactive). `CCOC(=O)c1c(-c2cccc([N+](=O)[O-])c2)csc1NC(=O)C1CCCCC1` was tested, and the inhibition was -7.16% (inactive). For `COC(=O)c1c(-c2ccc(C)cc2)csc1NC(=S)NC(=O)c1ccc(F)cc1`, the inhibition was -17.5% (inactive). In the case of `COC(=O)c1c(-c2ccccc2)csc1NC(=O)C1CC=CCC1C(=O)O` (stereo not drawn), the inhibition is reported as 6.75% (inactive). In the case of `CCOC(=O)c1c(-c2ccc(C)cc2)csc1NC(=O)C1CCCO1` (stereo not drawn), the inhibition is reported as -4.23% (inactive). In the case of `CCOC(=O)c1c(-c2cccc([N+](=O)[O-])c2)csc1NC(=O)C1CC1`, the inhibition is reported as -5.68% (inactive). `Cc1nn(-c2ccccc2)c(N)c1C(O)(CSc1nccn1C)C(F)(F)F` (stereo not drawn) was tested, and the inhibition was -3.48% (inactive). With `CCC(CC)c1nnc(NC(=O)C2=NNC(=O)CC2)s1` the inhibition was -4.73% (inactive). For `COc1ccc(-c2cc(=O)n(-c3ccc([N+](=O)[O-])cc3)[nH]2)cc1`, the inhibition was 2.52% (inactive). In the case of `Nn1cnc2sc3c(c2c1=O)CCC3`, the inhibition is reported as 0.94% (inactive). In the case of `CCC(=O)Nc1ccc2c(c1)C(=O)c1ccccc1C2=O`, the inhibition is reported as -6.31% (inactive). In the case of `COC(=O)N1[C@H](C)C=C[C@]1(Cc1ccccc1)C(=O)O`, the inhibition is reported as 2.77% (inactive). For `CCOC(=O)c1ccc(Cl)c(NC(=O)c2ccc(-c3ccccc3)cc2)c1`, the inhibition was -7.72% (inactive). In the case of `COc1ccc(N2C(=O)/C(=C/c3ccc([N+](=O)[O-])cc3)C=C2c2ccccc2)cc1`, the inhibition is reported as -15.3% (inactive). In the case of `COc1ccccc1Nc1nc(-c2c(C)nc3ncccn23)cs1`, the inhibition is reported as 11.3% (inactive). With `COc1ccc(C2C(C#N)=C(N)OC3=C2C(=O)CC(C)(C)C3)cc1` (stereo not drawn) the inhibition was 7% (inactive). With `CCN=c1scc(C)n1/N=C/c1ccsc1` the inhibition was 12.2% (inactive). For `CN=c1scc(C)n1/N=C/c1ccc(O)c(O)c1O`, the inhibition was 59% (inactive). `CCCCN(CC)CCCNC(=O)c1cc2c(=O)n(C)c3ccccc3c2n1C` was tested, and the inhibition was -2.09% (inactive). In the case of `COc1ccc(C(=O)CCC(=O)O)cc1`, the inhibition is reported as 2.45% (inactive). With `O=C(O)CCN1C(=O)/C(=C\c2ccncc2)SC1=S` the inhibition was 12.4% (inactive). With `C/C(=C1/SC(=S)N(CCC(=O)O)C1=O)c1ccc(O)cc1` the inhibition was 52.2% (inactive). In the case of `COc1ccc(/C=C2/SC(=S)N(CCC(=O)O)C2=O)cc1`, the inhibition is reported as 38.8% (inactive). `C=CCNC(=O)CCCc1ccccc1` was tested, and the inhibition was 11.4% (inactive). In the case of `CC1CCCCN1C(=O)Cn1cnc2c1c(=O)n(C)c(=O)n2C` (stereo not drawn), the inhibition is reported as 0.19% (inactive). In the case of `Cc1cc(-c2ccccc2)nc(Oc2cccc(C(F)(F)F)c2)c1S(C)(=O)=O`, the inhibition is reported as -2.06% (inactive). With `COc1cccc(-n2nc3c(=S)[nH]nc(C)c3c2C)c1` the inhibition was -3.52% (inactive). `O=C(O)COCC(=O)Nc1cc(C(F)(F)F)cc(C(F)(F)F)c1` was tested, and the inhibition was -0.47% (inactive). With `COc1ccccc1NS(=O)(=O)c1ccc(NC(=O)c2ccncc2)cc1` the inhibition was -5.68% (inactive). With `Cc1ccccc1-c1cc(=O)c2c(O)cccc2o1` the inhibition was -7.05% (inactive). In the case of `COc1ccc(-c2cc(=O)c3c(O)c(OC)c(O)cc3o2)cc1`, the inhibition is reported as -3.88% (inactive). With `COc1ccc(C2=NOC(C(=O)Nc3cc(C)on3)C2)cc1` (stereo not drawn) the inhibition was -16.7% (inactive). For `COc1ccccc1NC(=O)CSC1CC(=O)N(c2ccc3c(c2)OCO3)C1=O` (stereo not drawn), the inhibition was 2.14% (inactive). With `COC(=O)c1ccc(N2C(=O)CC(SCC(=O)Nc3ccc(OC)cc3)C2=O)cc1` (stereo not drawn) the inhibition was -6.08% (inactive). For `COC(=O)[C@@]1(Cc2ccccc2)[C@H]2c3cc(C(=O)N4CCCC4)n(CCSCCO)c3C[C@H]2CN1C(=O)c1ccccc1`, the inhibition was 2.66% (inactive). For `CN(CCC#N)S(=O)(=O)c1ccc2[nH]cc(C(=O)NCCc3ccccc3)c(=O)c2c1`, the inhibition was -16% (inactive). In the case of `Cc1cc(Cl)ccc1C(=O)C1CCCN(C(=O)CCn2cnnn2)C1` (stereo not drawn), the inhibition is reported as 5.92% (inactive). In the case of `CCCc1[nH]nc2c1C(c1ccccc1OCC)C(C#N)=C(N)O2` (stereo not drawn), the inhibition is reported as 8.34% (inactive). For `CCOc1ccccc1C1C(C#N)=C(N)Oc2n[nH]c(CC)c21` (stereo not drawn), the inhibition was 29.4% (inactive). `CCOC(=O)N1CCC(N2C(=O)c3ccccc3C2Nc2ccc3c(c2)OCCO3)CC1` (stereo not drawn) was tested, and the inhibition was -7.29% (inactive). For `CCn1c(-c2cc(-c3ccc(C)cc3)nc3ccccc23)n[nH]c1=S`, the inhibition was -3.9% (inactive). For `CCCCS(=O)(=O)N1CN(S(=O)(=O)CCCC)C2NC(=O)NC21` (stereo not drawn), the inhibition was 0.79% (inactive). With `CCCc1cc(=O)oc2c(C)c(OCc3nn[nH]n3)ccc12` the inhibition was -5.76% (inactive). With `CCCCc1cc(=O)oc2c(C)c(OCc3nn[nH]n3)ccc12` the inhibition was 6.82% (inactive). In the case of `O=C(NC1CCCCC1)c1ccccc1NC(=S)NC(=O)C1CC1`, the inhibition is reported as 5.81% (inactive). `S=C(Nc1ccccc1)Nc1ccccc1-n1cccc1` was tested, and the inhibition was -5.63% (inactive).
